Screening results (PubChem)
Hits are enriched below; roughly 1.1% of the tested compounds scored in any of these assays.
LRH-1 inv ag: inverse agonists of human LRH-1 (NR5A2) | O00482 | HEK293T StAR-luciferase reporter, LRH-1 transfected, 24 h | inhibition, % at 3.6 µM | 0.13% of 360,000 active;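 active means inhibition above the mean inhibition of all tested compounds plus 3 SD, cut at about 73% in these data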;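 further: 0% = DMSO wells and 100% = reporter-only cells lacking LRH-1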
NCOA3 inh: human NCOA3 inhibition. Q9Y6Q9. HEK293 GAL4-SRC3 luciferase reporter, luminescence. inhibition, % at 3.6 µM. 0.17% of 360,000 active;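 active means inhibition above a per-campaign cutoff, the mean of all compounds plus 3 SD, cut at about 60% in these data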;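 further: 0% = DMSO-treated cells and 100% = gossypol-treated cells at 36 µM; higher means less SRC3-driven luciferase light from the GAL4 reporter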
Gli-Sufu antag: blocks Gli-Sufu signaling in a luciferase reporter | Sufu-KO-LIGHT fibroblasts, Gli luciferase reporter luminescence | inhibition, % at 5 µM | 0.74% of 340,000 active | AID 588413;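 active means inhibition above about 55%, limit read from the data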;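 further: 0% = DMSO-treated cells and 100% = wells with medium but no cells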
SRC1 inh: inhibits human SRC1 coactivator; HEK293 GAL4-SRC1 luciferase reporter, luminescence; inhibition, % at 3.6 µM; 0.12% of 360,000 active;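 active means inhibition above the campaign mean plus 3 SD, with each screening campaign given its own cutoff, cut at about 60% in these data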;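 further: 0% = DMSO treated cells and 100% = gossypol at 36 µM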
SRC2 inh: inhibits human steroid receptor coactivator 2. Q15596. HEK293 GAL4-SRC2 luciferase reporter, luminescence. inhibition, % at 9 µM. 0.17% of 370,000 active. AID 651957;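 active means inhibition above the mean inhibition of all tested compounds plus 3 SD, set per campaign, cut at about 52% in these data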;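 further: 0% = DMSO treated cells and 100% = cells given Gossypol at 36 µM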
Shn3 3UTR inh: Schnurri-3 reporter inhibition in Clone20 osteoblasts | Clone20 osteoblast Shn3 3'UTR firefly luciferase, 24 h | inhibition, % at 12.5 µM | 0.52% of 360,000 active | AID 588674;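 active means mean inhibition of at least 75% with every replicate also reaching 75%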;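 further: 0% = median of neutral control wells and 100% = pilot-screen positive control compound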
Gli-Sufu confirm: confirmation of Gli-SUFU pathway antagonists. shares compounds with Gli-Sufu antag. Sufu-KO-LIGHT cells, Gli luciferase reporter, luminescence. inhibition, % at 5 µM. 40% of 2,500 active. AID 602428;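 active means mean inhibition at 5 µM reaching about 45%, limit read from the data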;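 further: plate controls were DMSO-treated cells for no effect and wells lacking cells for full effect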
SufuKO cytotox: cytotoxicity counter-screen for Gli-SUFU antagonists; cytotoxicity, % at 5 µM; shares compounds with Gli-Sufu antag; 32% of 2,500 active; Sufu-KO-LIGHT cells cytotoxicity, ATP luminescence; AID 651994;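 active means mean cytotoxicity at 5 µM above about 25%, limit read from the data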;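 further: cells exposed to compound overnight for roughly 16 to 18 hours; plate controls were DMSO wells with cells for no effect and medium without cells for full effect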
Wnt3a counter: inhibits Wnt3a reporter, counter-screen for Gli-SUFU antagonists. AID 651995. Wnt-LIGHT cells, Wnt3a-driven luciferase reporter, luminescence. 20% of 2,500 active. inhibition, % at 6.25 µM. shares compounds with Gli-Sufu antag;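 active means mean inhibition above about 25%, limit read from the data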
An asterisk follows results filed as active.

Results for Cc1onc(-c2c(F)cccc2Cl)c1C(=O)OCC(=O)Nc1cccc(S(=O)(=O)N(C)C)c1 ?
LRH-1 inv ag: -16; NCOA3 inh: -6; Gli-Sufu antag: 53; SRC1 inh: 0; SRC2 inh: 25; Shn3 3UTR inh: 14; Gli-Sufu confirm: 12; SufuKO cytotox: 6; Wnt3a counter: -50

What do the screens show for `COc1ccc(N2CCN(C(=O)CC(C)S(=O)(=O)c3ccc4c(c3)NC(=O)CO4)CC2)cc1` (stereo unspecified)?
LRH-1 inv ag: 20; NCOA3 inh: 2; Gli-Sufu antag: -18; SRC1 inh: 4; SRC2 inh: 19; Shn3 3UTR inh: 29

What do the screens show for `O=C(NCC1CCCO1)c1nn2c(C(F)(F)F)cc(-c3ccc(Br)o3)nc2c1Br` (stereo unspecified)?
LRH-1 inv ag: 9; NCOA3 inh: 0; Gli-Sufu antag: 56*; SRC1 inh: 12; SRC2 inh: -27; Shn3 3UTR inh: 5; Gli-Sufu confirm: 18; SufuKO cytotox: 15; Wnt3a counter: -2

What do the screens show for `Cc1cnn2c(C3CC3)ccnc12`?
LRH-1 inv ag: 18; NCOA3 inh: -9; Gli-Sufu antag: 58*; SRC1 inh: -4; SRC2 inh: 12; Shn3 3UTR inh: -13; Gli-Sufu confirm: 12; SufuKO cytotox: 19; Wnt3a counter: -8

Results for Fc1ccc(Cn2ccc3ccc(-c4ccc5ccn(Cc6ccc(F)cc6)c5c4)cc32)cc1 ?
SRC2 inh: -42

Results for CC(C)(C)c1ccc(-c2nnc(SCC(=O)Nc3ccc4cn[nH]c4c3)n2-c2ccc(Cl)cc2)cc1 ?
SRC2 inh: -11

What do the screens show for `Cc1onc(-c2c(F)cccc2Cl)c1C(=O)Nc1ccc(Cl)c(S(=O)(=O)N(C)C)c1`?
LRH-1 inv ag: 3; NCOA3 inh: 6; Gli-Sufu antag: 58*; SRC1 inh: -8; SRC2 inh: -69; Shn3 3UTR inh: -6; Gli-Sufu confirm: 16; SufuKO cytotox: 13; Wnt3a counter: -21

How did NC(=NCCCCCCN=C(N)/N=C(\N)Nc1ccc(Cl)cc1)/N=C(\N)Nc1ccc(Cl)cc1 do in these assays?
LRH-1 inv ag: 13; NCOA3 inh: -3; Gli-Sufu antag: 12; SRC1 inh: -6; SRC2 inh: -27; Shn3 3UTR inh: 81

What do the screens show for `O=[N+]([O-])c1ccc2ncnc(N3CCN(Cc4ccc5c(c4)OCO5)CC3)c2c1`?
LRH-1 inv ag: 30; NCOA3 inh: 56; Gli-Sufu antag: 68*; SRC1 inh: 61; SRC2 inh: 49; Shn3 3UTR inh: 85; Gli-Sufu confirm: 36; SufuKO cytotox: 26*; Wnt3a counter: -16

What do the screens show for `Cc1cc(/C=C(\C#N)C(=O)NCc2cccs2)c(C)[nH]1`?
LRH-1 inv ag: -14; NCOA3 inh: -14; Gli-Sufu antag: -14; SRC1 inh: 1; SRC2 inh: -18; Shn3 3UTR inh: 0

How did O=C(NNC(=O)c1cc([N+](=O)[O-])ccc1Cl)c1cccnc1 do in these assays?
LRH-1 inv ag: 4; NCOA3 inh: -1; Gli-Sufu antag: 54; SRC1 inh: -17; SRC2 inh: 13; Shn3 3UTR inh: -4; Gli-Sufu confirm: 9; SufuKO cytotox: 21; Wnt3a counter: -24

Results for O=C(c1cscn1)N1CCC(Oc2cccnc2)CC1 ?
SRC2 inh: -3

How did Cc1csc(NC(=O)CSCC(=O)Nc2ccccc2)n1 do in these assays?
LRH-1 inv ag: 7; NCOA3 inh: 10; Gli-Sufu antag: 99*; SRC1 inh: 3; SRC2 inh: -22; Shn3 3UTR inh: 4; Gli-Sufu confirm: 16; SufuKO cytotox: 6; Wnt3a counter: 0

What do the screens show for `Cc1n(Cc2ccccc2)c2ccccc2[n+]1Cc1ccccc1`?
LRH-1 inv ag: 22; NCOA3 inh: -5; Gli-Sufu antag: 53; SRC1 inh: 16; SRC2 inh: 10; Shn3 3UTR inh: 63; Gli-Sufu confirm: 62*; SufuKO cytotox: 33*; Wnt3a counter: 11

What do the screens show for `Cc1ccc(N(CC(=O)NCc2ccc(F)cc2)S(=O)(=O)c2c(C)n[nH]c2C)cc1`?
LRH-1 inv ag: -25; NCOA3 inh: -19; Gli-Sufu antag: 73*; SRC1 inh: -4; SRC2 inh: -20; Shn3 3UTR inh: -7; Gli-Sufu confirm: 14; SufuKO cytotox: 7; Wnt3a counter: -49

Results for CCOC(=O)c1ccc(NC(=O)CSc2nnc(SCc3cccc4ccccc34)s2)cc1 ?
SRC2 inh: 1

What do the screens show for `CC1=C2NC(N)=[N+](Cc3ccc4c(c3)OCO4)CC2n2c(=O)n(-c3ccccc3)c(=O)n2C1` (stereo unspecified)?
SRC2 inh: 6

Results for CC#CC[N+](C)(C)CCCCCCCCCCCC ?
LRH-1 inv ag: 55; NCOA3 inh: 34; Gli-Sufu antag: 88*; SRC1 inh: 33; SRC2 inh: 2; Shn3 3UTR inh: 77; Gli-Sufu confirm: 89*; SufuKO cytotox: 31*; Wnt3a counter: 17

What do the screens show for `CCOC(=O)[C@@]12CN(C(=O)OC(C)(C)C)CC=C1N(Cc1ccc(OC)cc1)C(=O)[C@H]2CC(=O)NCc1cccs1`?
SRC2 inh: -5

How did CN(CC#Cc1ccccc1)C(N)=NC(=O)/C=C/c1cccc(C(F)(F)F)c1 do in these assays?
SRC2 inh: -7

Results for COc1ccc(S[C@]2(C(=O)N3CCCC3)CC(=O)N(c3ccccc3OC)[C@@H]2c2ccc(OC)cc2)cc1 ?
SRC2 inh: 2

What do the screens show for `O=C(NC1CCCCC1)c1nn2c(C(F)(F)F)cc(-c3ccco3)nc2c1Br`?
LRH-1 inv ag: 1; NCOA3 inh: -8; Gli-Sufu antag: 17; SRC1 inh: 6; SRC2 inh: 1; Shn3 3UTR inh: -3

How did Cc1ccc(NS(=O)(=O)c2cc([N+](=O)[O-])ccc2NNC(=S)Nc2cc(C)ccc2C)c(C)c1 do in these assays?
LRH-1 inv ag: 6; NCOA3 inh: 23; Gli-Sufu antag: 62*; SRC1 inh: 19; SRC2 inh: 17; Shn3 3UTR inh: 74; Gli-Sufu confirm: 51*; SufuKO cytotox: 4; Wnt3a counter: 62*

Results for Cc1ccc(S(=O)(=O)N2C[C@@H]3CCCC[C@@H]3[C@@H](C)[C@H]2c2cn(Cc3ccccc3)c3ncccc23)cc1 ?
LRH-1 inv ag: 9; NCOA3 inh: 34; Gli-Sufu antag: 78*; SRC1 inh: 53; SRC2 inh: -14; Shn3 3UTR inh: 89*; Gli-Sufu confirm: 86*; SufuKO cytotox: 40*; Wnt3a counter: 33*
